Hit rate of the full screen: of about 5,500 compounds, about 2,000 (36%) were called active. About 18% were inconclusive and are not listed. The list shows a part of the results. Unmarked numbers belong to inactive results. Cut-off read from the data, not from the text of the source: active = normalized growth mostly below about 0.91 (no sharp cut-off); inconclusive = no clear call, values can overlap the other calls; inactive = mostly above about 0.92.

Here are results for 2 compounds from PubChem BioAssay AID1159580 (chemical genetic matrix, 2015).

This assay can be described thus: chemical genetic growth profiling, strain panel (AID 1159580).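 Note: tested at 20 µM; growth read once vehicle control cultures reached saturation at 30 °C; 1 = growth at the plate median or of vehicle wells; lower values mean less growth of the strain.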 Conditions: growth OD.
The mark [1] stands for this setting: S. cerevisiae deletion strains, locus YAL013W, strain DEP1, hits give low values.
[2] abbreviates: S. cerevisiae deletion strains, locus YGR078C, strain PAC10, hits give low values.
[3] abbreviates: S. cerevisiae deletion strains, locus YMR263W, strain SAP30, hits give low values.
[4] abbreviates: S. cerevisiae deletion strains, locus YMR307W, strain GAS1, hits give low values.
[5] abbreviates: S. cerevisiae deletion strains, locus YNL153C, strain GIM3, hits give low values.
Where [6] appears, read: S. cerevisiae deletion strains, locus YNL322C, strain KRE1, hits give low values.

As for `C#CCN1C(C)=C(C(=O)OC)C(c2cccc([N+](=O)[O-])c2)C(C(=O)OCC)=C1C` (configuration not stated), the normalized growth under setting [1] was 1.01; the normalized growth (S. cerevisiae deletion strains, locus YAL040C, strain CLN3, hits give low values) was 0.971; the normalized growth (S. cerevisiae deletion strains, locus YCL061C, strain MRC1 (second series), hits give low values) was 1; the normalized growth (S. cerevisiae deletion strains, locus YDR363W, strain ESC2, hits give low values) was 1.01; the normalized growth (S. cerevisiae deletion strains, locus YER002W, strain NOP16, hits give low values) is 1.02; the normalized growth under setting [2] was 0.996. Also, the normalized growth runs as follows: under setting [3], 1.02; under setting [4], 0.998; (S. cerevisiae deletion strains, locus YNL128W, strain TEP1, hits give low values) 1.03; under setting [5], 0.988; (S. cerevisiae deletion strains, locus YNL175C, strain NOP13, hits give low values) 1.04; (S. cerevisiae deletion strains, locus YNL197C, strain WHI3, hits give low values) 1.03. In addition, the normalized growth reads like this: (S. cerevisiae deletion strains, locus YNL224C, strain SQS1, hits give low values) 1; under setting [6], 1; (S. cerevisiae deletion strains, locus YOR083W, strain WHI5 (second series), hits give low values) 1.04.
With `CCOC(=O)c1c(Nc2ccccc2)sc([N+](=O)[O-])c1N`, the normalized growth was 0.941 under setting [1]; 1.01 (S. cerevisiae deletion strains, locus YBR229C, strain ROT2, hits give low values); 1.02 (S. cerevisiae deletion strains, locus YDL101C, strain DUN1, hits give low values); 0.969 (S. cerevisiae deletion strains, locus YDR150W, strain NUM1, hits give low values); 0.985 (S. cerevisiae deletion strains, locus YEL061C, strain CIN8, hits give low values); 0.985 under setting [2]. The normalized growth (S. cerevisiae deletion strains, locus YHR030C, strain SLT2, hits give low values) is 0.743; the normalized growth (S. cerevisiae deletion strains, locus YHR087W, strain rtc3, hits give low values) was 0.98; the normalized growth (S. cerevisiae deletion strains, locus YJR043C, strain POL32, hits give low values) was 0.956; the normalized growth (S. cerevisiae deletion strains, locus YJR075W, strain HOC1, hits give low values) was 0.949; the normalized growth (S. cerevisiae deletion strains, locus YKL190W, strain CNB1, hits give low values) is 0.977; the normalized growth (S. cerevisiae deletion strains, locus YLR039C, strain RIC1, hits give low values) is 0.964. The normalized growth is, setting by setting: (S. cerevisiae deletion strains, locus YLR058C, strain SHM2 (second series), hits give low values) 1; (S. cerevisiae deletion strains, locus YLR085C, strain ARP6, hits give low values) 0.762 (active); (S. cerevisiae deletion strains, locus YLR262C, strain YPT6, hits give low values) 0.965; (S. cerevisiae deletion strains, locus YML094W, strain GIM5, hits give low values) 0.961; (S. cerevisiae deletion strains, locus YMR219W, strain ESC1, hits give low values) 0.998; under setting [3], 0.931. Also, the normalized growth is 0.66 (active) under setting [4]; 0.986 under setting [5]; 0.917 (S. cerevisiae deletion strains, locus YNL298W, strain CLA4 (second series), hits give low values); 0.985 under setting [6]; 0.952 (S. cerevisiae deletion strains, locus YNR030W, strain Alg12, hits give low values); 0.846 (S. cerevisiae deletion strains, locus YPL055C, strain LGE1, hits give low values). The normalized growth was 0.849 (active) (S. cerevisiae deletion strains, locus YPL241C, strain CIN2, hits give low values); 0.783 (S. cerevisiae deletion strains, locus YPR135W, strain CTF4, hits give low values); 0.977 (S. cerevisiae strains, strain wild type, hits give low values).
